The text below walks through data of paper PMC7862700, “An all-to-all approach to the identification of sequence-specific readers for epigenetic DNA modifications on cytosine”.

Common to all, as to assay: DAPPL (digital affinity profiling via proximity ligation, sequencing); 10 mM Tris-HCl pH 7.5, 50 mM NaCl, 1 mM DTT, 4% glycerol, room temperature, 30 min; GST-TFs on glutathione beads, 16-mer random dsDNA library, 0.1% formaldehyde crosslink after washing; high values mean tight binding
For one assay, the target named is T1, FEV (Homo sapiens, UniProt Q99581 1-238).
T1 sequence: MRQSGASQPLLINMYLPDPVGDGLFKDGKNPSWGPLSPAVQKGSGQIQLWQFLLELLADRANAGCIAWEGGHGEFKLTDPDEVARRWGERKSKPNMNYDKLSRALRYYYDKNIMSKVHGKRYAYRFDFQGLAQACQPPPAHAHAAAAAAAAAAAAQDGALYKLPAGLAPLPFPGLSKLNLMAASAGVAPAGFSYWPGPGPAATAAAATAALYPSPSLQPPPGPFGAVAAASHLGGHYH
The following applies: protein: recombinant; tags: N-terminal GST; dsDNA, one strand shown. Put shortly: (§1)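 Binding signal is defined as a hexamer's read frequency for one factor over its frequency for the tag-only sample. To obtain reads, GST-fused human transcription factors were expressed in yeast, captured on glutathione beads, barcoded with DNA and pooled with that sample. Pools met 200 nmole of a 16-mer random double-stranded DNA library in Tris/NaCl/DTT/glycerol buffer for 30 min at room temperature before washing, 0.1% formaldehyde crosslinking, proximity ligation (BsaI/T4 ligase, 1 h, 37 °C), PCR and Illumina NextSeq500 sequencing.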

For a further assay, the target named is ETV5 (Homo sapiens, UniProt P41161 1-510). The following applies: protein: recombinant; tags: N-terminal GST; dsDNA, one strand shown. The method, boiled down: as §1
The target of another assay is HSF1 (Homo sapiens, UniProt Q00613 1-529). The following applies: protein: recombinant; tags: N-terminal GST; chain copies: 3; dsDNA, one strand shown. The method, boiled down:
as §1

Another assay deals with T2, SPIC (Homo sapiens, UniProt Q8N5J4 1-248).
T2 sequence: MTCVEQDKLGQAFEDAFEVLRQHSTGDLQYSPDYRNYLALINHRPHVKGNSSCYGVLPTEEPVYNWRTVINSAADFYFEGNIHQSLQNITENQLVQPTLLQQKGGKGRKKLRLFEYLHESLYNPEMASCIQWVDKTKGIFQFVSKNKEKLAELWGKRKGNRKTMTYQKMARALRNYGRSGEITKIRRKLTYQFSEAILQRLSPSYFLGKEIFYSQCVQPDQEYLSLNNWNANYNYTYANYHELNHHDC
The following applies: protein: recombinant; tags: N-terminal GST; dsDNA, one strand shown. The method, boiled down:
as §1

The target in another assay is ELF4 (Homo sapiens, UniProt Q99607 1-663). The following applies: protein: recombinant; tags: N-terminal GST; dsDNA, one strand shown. The method, boiled down: as §1
The next assay has as its target T3, ELK4 (Homo sapiens, UniProt P28324-2 1-405).
T3 sequence: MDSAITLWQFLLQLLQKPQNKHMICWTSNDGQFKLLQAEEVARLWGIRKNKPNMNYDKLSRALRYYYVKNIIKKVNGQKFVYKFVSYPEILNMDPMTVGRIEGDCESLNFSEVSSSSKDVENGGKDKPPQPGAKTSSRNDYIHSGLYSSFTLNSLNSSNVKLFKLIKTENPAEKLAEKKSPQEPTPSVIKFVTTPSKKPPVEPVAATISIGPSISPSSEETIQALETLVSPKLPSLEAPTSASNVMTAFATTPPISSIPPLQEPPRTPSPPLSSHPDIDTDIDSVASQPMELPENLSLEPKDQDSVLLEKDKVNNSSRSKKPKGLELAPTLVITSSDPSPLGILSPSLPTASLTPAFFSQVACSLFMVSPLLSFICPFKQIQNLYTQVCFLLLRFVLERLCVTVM
The following applies: protein: recombinant; tags: N-terminal GST; dsDNA, one strand shown. Put shortly:
as §1

In the next assay the target is T4, ETV2 (Homo sapiens, UniProt O00321 1-342).
T4 sequence: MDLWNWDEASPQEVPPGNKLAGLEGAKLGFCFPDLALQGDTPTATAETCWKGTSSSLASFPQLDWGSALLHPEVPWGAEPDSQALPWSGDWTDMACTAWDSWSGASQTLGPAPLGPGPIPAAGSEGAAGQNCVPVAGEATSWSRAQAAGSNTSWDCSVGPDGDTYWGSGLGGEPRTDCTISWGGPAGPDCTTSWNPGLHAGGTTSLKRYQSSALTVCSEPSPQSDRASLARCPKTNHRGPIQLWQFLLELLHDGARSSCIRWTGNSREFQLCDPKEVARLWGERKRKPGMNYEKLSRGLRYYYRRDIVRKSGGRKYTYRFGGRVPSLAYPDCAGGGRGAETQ
The following applies: protein: recombinant; tags: N-terminal GST; dsDNA, one strand shown. Put shortly: as §1

In another assay the target is T5, ELF3 (Homo sapiens, UniProt P78545 1-371).
T5 sequence: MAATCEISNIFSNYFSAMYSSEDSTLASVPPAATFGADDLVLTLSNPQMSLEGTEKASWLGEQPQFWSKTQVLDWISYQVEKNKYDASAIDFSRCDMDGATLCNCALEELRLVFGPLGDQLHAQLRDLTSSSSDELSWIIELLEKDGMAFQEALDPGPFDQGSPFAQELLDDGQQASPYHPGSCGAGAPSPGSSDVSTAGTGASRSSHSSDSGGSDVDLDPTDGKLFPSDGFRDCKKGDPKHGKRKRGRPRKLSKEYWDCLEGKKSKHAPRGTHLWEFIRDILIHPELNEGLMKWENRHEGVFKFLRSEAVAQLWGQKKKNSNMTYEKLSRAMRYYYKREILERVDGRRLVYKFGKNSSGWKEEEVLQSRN
The following applies: protein: recombinant; tags: N-terminal GST; dsDNA, one strand shown. Put shortly:
as §1

The next assay concerns the target CRX (Homo sapiens, UniProt O43186 1-299). The following applies: protein: recombinant; tags: N-terminal GST; dsDNA, one strand shown. Put shortly: as §1
A further assay addresses ETV1 (Homo sapiens, UniProt P50549 1-477). The following applies: protein: recombinant; tags: N-terminal GST; dsDNA, one strand shown. The method, boiled down:
as §1

A further assay deals with T6, ERF (Homo sapiens, UniProt P50548 1-548).
T6 sequence: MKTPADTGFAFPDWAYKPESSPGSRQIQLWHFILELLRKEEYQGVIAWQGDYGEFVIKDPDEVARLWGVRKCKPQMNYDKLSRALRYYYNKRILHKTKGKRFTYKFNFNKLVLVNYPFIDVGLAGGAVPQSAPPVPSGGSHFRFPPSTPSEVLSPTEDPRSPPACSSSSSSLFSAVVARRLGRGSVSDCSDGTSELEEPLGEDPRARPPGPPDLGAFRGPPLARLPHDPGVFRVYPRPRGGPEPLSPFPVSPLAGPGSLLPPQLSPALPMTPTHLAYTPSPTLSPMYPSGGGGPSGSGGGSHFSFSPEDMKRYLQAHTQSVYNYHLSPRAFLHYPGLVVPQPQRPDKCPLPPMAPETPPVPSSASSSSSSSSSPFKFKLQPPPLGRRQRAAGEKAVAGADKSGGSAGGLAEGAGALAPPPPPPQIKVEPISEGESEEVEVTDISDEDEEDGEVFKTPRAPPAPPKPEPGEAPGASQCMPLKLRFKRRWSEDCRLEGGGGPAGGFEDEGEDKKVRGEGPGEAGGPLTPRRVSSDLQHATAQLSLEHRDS
The following applies: protein: recombinant; tags: N-terminal GST; dsDNA, one strand shown. Put shortly: as §1

The target of another assay is T7, ETV3L (Homo sapiens, UniProt Q6ZN32 1-361).
T7 sequence: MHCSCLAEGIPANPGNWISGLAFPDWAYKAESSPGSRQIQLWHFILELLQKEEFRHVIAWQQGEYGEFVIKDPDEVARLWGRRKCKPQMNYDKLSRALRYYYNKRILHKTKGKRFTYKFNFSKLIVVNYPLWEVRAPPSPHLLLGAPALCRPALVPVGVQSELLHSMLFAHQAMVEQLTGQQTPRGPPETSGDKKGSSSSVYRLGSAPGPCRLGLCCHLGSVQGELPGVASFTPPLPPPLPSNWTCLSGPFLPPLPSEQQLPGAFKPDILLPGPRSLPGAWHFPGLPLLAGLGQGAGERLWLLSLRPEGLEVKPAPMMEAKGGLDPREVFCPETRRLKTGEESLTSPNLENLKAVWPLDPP
The following applies: protein: recombinant; tags: N-terminal GST; dsDNA, one strand shown. Put shortly:
as §1

The target in the next assay is T8, ETS2 (Homo sapiens, UniProt P15036 1-469).
T8 sequence: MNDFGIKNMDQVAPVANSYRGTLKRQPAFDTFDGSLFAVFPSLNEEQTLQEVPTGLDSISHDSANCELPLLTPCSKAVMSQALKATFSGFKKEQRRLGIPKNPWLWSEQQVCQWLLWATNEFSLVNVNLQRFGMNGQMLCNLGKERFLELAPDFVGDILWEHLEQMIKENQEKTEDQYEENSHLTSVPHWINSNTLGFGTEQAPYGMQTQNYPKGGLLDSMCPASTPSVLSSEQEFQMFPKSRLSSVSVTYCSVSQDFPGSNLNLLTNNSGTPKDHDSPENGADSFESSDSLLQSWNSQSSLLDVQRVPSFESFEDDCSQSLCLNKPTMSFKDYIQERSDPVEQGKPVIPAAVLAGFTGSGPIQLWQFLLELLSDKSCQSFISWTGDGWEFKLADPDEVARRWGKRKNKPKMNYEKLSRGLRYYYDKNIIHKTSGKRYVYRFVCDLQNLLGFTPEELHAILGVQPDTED
The following applies: protein: recombinant; tags: N-terminal GST; dsDNA, one strand shown. The method, boiled down:
as §1

The target of another assay is T9, SPDEF (Homo sapiens, UniProt O95238 1-335).
T9 sequence: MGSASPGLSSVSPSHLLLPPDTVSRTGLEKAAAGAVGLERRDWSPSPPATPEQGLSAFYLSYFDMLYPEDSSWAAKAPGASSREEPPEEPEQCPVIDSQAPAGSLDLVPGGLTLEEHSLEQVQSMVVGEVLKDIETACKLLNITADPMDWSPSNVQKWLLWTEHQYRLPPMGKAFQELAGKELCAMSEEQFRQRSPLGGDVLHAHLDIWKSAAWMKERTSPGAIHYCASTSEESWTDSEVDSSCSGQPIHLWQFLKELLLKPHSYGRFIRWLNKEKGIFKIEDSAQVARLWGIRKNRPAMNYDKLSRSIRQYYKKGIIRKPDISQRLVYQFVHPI
The following applies: protein: recombinant; tags: N-terminal GST; dsDNA, one strand shown. Put shortly: as §1

The target in another assay is T10, ETV7 (Homo sapiens, UniProt Q9Y603 1-341).
T10 sequence: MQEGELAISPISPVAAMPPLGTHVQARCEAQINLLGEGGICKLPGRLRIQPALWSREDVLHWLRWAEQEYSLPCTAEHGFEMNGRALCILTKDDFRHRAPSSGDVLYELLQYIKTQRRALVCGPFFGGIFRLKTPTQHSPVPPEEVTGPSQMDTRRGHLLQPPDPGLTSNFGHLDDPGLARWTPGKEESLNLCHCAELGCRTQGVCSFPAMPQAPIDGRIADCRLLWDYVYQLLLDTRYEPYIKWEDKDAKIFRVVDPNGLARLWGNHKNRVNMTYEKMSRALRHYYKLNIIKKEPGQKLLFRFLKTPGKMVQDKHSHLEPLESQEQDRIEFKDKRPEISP
The following applies: protein: recombinant; tags: N-terminal GST; dsDNA, one strand shown. The method, boiled down:
as §1

The next assay deals with T11, ELF5 (Homo sapiens, UniProt Q9UKW6-2 1-255).
T11 sequence: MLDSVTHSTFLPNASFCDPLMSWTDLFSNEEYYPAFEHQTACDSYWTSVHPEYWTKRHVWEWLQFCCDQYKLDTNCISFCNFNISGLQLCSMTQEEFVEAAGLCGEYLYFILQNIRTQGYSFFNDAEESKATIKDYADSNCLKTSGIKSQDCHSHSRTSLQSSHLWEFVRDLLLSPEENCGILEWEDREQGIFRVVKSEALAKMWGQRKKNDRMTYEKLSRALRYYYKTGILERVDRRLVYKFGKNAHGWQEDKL
The following applies: protein: recombinant; tags: N-terminal GST; dsDNA, one strand shown. The method, boiled down: as §1

A further assay has as its target T12, ETV3 (Homo sapiens, UniProt P41162-2 1-143).
T12 sequence: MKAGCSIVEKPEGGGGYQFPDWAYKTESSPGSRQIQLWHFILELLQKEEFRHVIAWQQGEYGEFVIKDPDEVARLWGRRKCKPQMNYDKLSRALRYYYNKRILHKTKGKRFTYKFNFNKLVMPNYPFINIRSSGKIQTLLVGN
The following applies: protein: recombinant; tags: N-terminal GST; dsDNA, one strand shown. Put shortly:
as §1

The target in the next assay is ETV6 (Homo sapiens, UniProt P41212 1-452). The following applies: protein: recombinant; tags: N-terminal GST; dsDNA, one strand shown. Put shortly:
as §1

Chain of ETV5 (P41161 whole entry): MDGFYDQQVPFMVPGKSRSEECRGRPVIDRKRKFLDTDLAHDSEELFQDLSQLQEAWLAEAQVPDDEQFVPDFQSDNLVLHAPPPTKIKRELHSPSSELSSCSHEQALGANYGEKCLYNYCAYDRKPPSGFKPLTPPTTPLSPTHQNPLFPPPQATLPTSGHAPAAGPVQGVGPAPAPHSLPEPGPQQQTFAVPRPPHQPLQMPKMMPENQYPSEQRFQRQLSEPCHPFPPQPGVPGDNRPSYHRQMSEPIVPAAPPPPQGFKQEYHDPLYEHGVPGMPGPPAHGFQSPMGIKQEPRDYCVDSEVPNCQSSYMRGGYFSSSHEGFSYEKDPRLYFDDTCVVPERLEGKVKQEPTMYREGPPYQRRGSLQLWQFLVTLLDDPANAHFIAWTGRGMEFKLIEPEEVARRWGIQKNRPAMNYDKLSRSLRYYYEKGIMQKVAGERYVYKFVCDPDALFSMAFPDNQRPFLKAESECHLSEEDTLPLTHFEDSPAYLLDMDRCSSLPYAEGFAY
Chain of HSF1 (Q00613 whole entry): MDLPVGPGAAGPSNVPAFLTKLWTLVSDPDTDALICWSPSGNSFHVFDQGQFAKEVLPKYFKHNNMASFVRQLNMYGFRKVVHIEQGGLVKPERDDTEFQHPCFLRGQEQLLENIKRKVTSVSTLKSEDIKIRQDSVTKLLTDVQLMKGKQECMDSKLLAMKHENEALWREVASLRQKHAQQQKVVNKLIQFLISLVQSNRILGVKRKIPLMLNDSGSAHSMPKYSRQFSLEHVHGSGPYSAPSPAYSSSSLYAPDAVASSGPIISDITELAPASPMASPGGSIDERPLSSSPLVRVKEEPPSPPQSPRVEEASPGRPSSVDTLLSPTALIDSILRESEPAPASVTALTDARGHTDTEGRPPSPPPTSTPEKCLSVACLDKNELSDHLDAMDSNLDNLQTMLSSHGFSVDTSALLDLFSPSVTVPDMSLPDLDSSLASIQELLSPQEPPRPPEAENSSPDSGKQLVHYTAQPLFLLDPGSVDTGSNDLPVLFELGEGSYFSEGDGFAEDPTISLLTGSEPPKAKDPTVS
Chain of CRX (O43186 whole entry): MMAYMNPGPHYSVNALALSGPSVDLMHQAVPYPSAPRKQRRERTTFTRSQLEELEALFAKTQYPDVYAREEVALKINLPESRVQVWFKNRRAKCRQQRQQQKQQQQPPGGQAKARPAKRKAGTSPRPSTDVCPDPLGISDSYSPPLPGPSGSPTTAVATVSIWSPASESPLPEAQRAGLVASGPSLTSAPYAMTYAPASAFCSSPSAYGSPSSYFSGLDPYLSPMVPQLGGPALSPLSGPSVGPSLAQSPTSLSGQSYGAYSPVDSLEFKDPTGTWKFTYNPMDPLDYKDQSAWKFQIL
Chain of ETV6 (P41212 whole entry): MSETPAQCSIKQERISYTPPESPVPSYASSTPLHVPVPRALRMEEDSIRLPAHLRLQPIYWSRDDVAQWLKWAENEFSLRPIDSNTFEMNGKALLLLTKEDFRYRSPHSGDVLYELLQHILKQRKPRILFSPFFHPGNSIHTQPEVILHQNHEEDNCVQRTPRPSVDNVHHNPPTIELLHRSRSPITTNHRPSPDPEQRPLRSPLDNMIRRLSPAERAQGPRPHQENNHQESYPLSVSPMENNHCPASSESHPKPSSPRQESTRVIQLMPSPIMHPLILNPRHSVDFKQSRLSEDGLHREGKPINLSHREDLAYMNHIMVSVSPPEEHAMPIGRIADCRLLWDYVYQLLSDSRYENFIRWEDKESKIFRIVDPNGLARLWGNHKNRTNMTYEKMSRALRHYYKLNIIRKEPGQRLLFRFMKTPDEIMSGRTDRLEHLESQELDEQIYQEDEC
Chain of ELF4 (Q99607 whole entry): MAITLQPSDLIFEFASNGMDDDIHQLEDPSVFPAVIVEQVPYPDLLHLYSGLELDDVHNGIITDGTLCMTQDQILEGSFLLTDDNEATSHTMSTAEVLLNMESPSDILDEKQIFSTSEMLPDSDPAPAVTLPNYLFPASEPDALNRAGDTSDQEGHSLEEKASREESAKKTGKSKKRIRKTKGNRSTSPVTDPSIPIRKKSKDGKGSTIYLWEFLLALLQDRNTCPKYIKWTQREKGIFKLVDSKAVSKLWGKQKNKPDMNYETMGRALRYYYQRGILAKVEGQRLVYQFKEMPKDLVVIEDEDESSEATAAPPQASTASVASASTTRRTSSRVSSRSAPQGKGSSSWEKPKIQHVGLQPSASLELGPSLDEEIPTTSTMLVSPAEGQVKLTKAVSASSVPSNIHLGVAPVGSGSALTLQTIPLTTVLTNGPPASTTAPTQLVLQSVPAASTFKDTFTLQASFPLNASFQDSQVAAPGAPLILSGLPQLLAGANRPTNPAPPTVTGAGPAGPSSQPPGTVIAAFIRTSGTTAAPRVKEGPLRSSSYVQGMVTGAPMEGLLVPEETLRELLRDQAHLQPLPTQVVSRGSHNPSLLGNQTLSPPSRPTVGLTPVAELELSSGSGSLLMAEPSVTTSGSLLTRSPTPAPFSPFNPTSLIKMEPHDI
Chain of ETV1 (P50549 whole entry): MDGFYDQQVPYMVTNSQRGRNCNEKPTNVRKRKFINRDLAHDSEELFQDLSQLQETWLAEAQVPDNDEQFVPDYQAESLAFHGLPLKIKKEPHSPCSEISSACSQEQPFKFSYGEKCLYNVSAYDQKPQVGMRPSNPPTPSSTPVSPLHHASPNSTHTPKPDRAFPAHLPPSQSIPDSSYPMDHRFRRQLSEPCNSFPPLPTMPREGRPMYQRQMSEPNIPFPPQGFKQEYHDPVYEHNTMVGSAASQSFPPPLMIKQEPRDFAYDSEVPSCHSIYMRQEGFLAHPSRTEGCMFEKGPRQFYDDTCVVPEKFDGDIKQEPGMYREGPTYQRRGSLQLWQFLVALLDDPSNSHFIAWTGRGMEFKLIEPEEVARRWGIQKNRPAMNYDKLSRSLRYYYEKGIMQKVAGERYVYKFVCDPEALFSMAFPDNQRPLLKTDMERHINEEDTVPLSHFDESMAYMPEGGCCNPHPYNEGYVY

On to TCTGCG, for which the binding signal with FEV was 1.22 fold enrichment (6-mer frequency, TF over GST control); with ETV5, 1.22 fold enrichment (6-mer frequency, TF over GST control); with HSF1 it was 1.15 fold enrichment (6-mer frequency, TF over GST control); in the assay with SPIC, 1.24 fold enrichment (6-mer frequency, TF over GST control); with ELF4 it was 1.2 fold enrichment (6-mer frequency, TF over GST control); with ELK4, 1.14 fold enrichment (6-mer frequency, TF over GST control). Further, the binding signal was 1.19 fold enrichment (6-mer frequency, TF over GST control) in the assay with ETV2; 1.31 fold enrichment (6-mer frequency, TF over GST control) with ELF3; 1.09 fold enrichment (6-mer frequency, TF over GST control) in the assay with CRX; 1.45 fold enrichment (6-mer frequency, TF over GST control) with ETV1; 1.07 fold enrichment (6-mer frequency, TF over GST control) with ERF; 1.23 fold enrichment (6-mer frequency, TF over GST control) in the assay with ETV3L. Also, the binding signal in the assay with ETS2 is 1.17 fold enrichment (6-mer frequency, TF over GST control); with SPDEF, 1.21 fold enrichment (6-mer frequency, TF over GST control); with ETV7 it was 1.09 fold enrichment (6-mer frequency, TF over GST control); with ELF5, 1.15 fold enrichment (6-mer frequency, TF over GST control); with ETV3 it was 1.16 fold enrichment (6-mer frequency, TF over GST control); with ETV6 it was 1.14 fold enrichment (6-mer frequency, TF over GST control).
